“And” between values parts separate entries of the source, which are not always exact repeats. Equal entries are not always repeated. Screen size: about 330,000 compounds; about 1,500 (0.45%) were called active. About 6% were inconclusive and are not listed. Calls follow the shape of the full dose curve; tested in A549 cells. This excerpt belongs to a sample that is enriched for actives. More than one record can exist for a structure, and the calls need not agree.

47 molecules from PubChem BioAssay AID720580 (National Center for Advancing Translational Sciences (NCATS), 2013) can be followed below.
% is scaled to controls: 0 for no effect and ±100 for the full control effect; potency is read from the fitted curve at half-maximal effect.

This experiment can be described thus: qHTS for Stage-Specific Inhibitors of Vaccinia Orthopoxvirus: Venus Reporter Primary qHTS. Also: nearly all actives have a fitted effect of over 30% in size. The following applies: Vaccinia virus Venus reporter expression, fluorescence; series mostly up to 36.5 µM; activity change, negative = inhibition: at the top concentration. On the technique in general: In qHTS, concentration-response curves come from the screen itself.
`O=C(Nc1ccc(C(=O)N2CCOCC2)cc1)Nc1cccc(C(F)(F)F)c1`: the “activity change, negative = inhibition” value is -15.9% (inactive).
Same read-out and setting: under `COC(=O)C1=CN(c2c(C)cc(C)cc2C)C(N)=C(C#N)C1c1cccc(F)c1` (configuration not stated) stands -25.6% (inactive).
Regarding `COc1ccc(Cc2nnc(SCC(=O)c3cccc([N+](=O)[O-])c3)n2C)cc1`, the “activity change, negative = inhibition” value was -7.6% (inactive).
Take `Cc1cnc(CNc2nc(-c3cccnc3)nc3ccccc23)cn1`: the “activity change, negative = inhibition” value was 0% (inactive).
Consider `COc1ccc(CS(=O)/C(Cl)=C(/Cl)C(=O)Nc2ccc(OC)nc2)cc1` (configuration not stated), for which the Potency is 5.62 µM (active).
Take `CN(Cc1ccccc1F)c1cc2c(c3c1ccn3C)C1CCC2O1` (configuration not stated): the “activity change, negative = inhibition” value is -5.91% (inactive).
Still for that read-out and setting: next, `CC(=O)N1Cc2cc(C(=O)NCc3cccc(F)c3)nc(-c3cccc(C4=CCCC4)c3)c2[C@H]1CCO`: -20.8% (inactive).
For `COc1cc2c(cc1OC)CN(CC(=O)Nc1ccc(F)cc1)CC2`, the “activity change, negative = inhibition” value was -9.04% (inactive).
On to `N#Cc1c(Cl)c(Cl)c(Cl)c(C#N)c1Cl`, for which the Potency result is “inactive and 14.1 µM (active)”.
As to `COc1ccc(C(=O)c2c3ccc([N+](=O)[O-])cc3[n+]([O-])n2CCCN)cc1`, the Potency was 10 µM (active).
With `CCOc1ccc(/C=N\NC(=O)c2c(C)nc3cc(C)ccn23)cc1`, the “activity change, negative = inhibition” value is -16.5% (inactive).
As to `CCOC(=O)[C@]12CCCC=C1N(Cc1ccc3c(c1)OCO3)C(=O)[C@H](CC(=O)N1CCN(C(=O)c3ccco3)CC1)C2`, the “activity change, negative = inhibition” value was -3.23% (inactive).
On to `COc1cc2nc(N3CCCN(C)CC3)nc(NC3CC3)c2cc1OC`, for which the “activity change, negative = inhibition” value was -26.8% (inactive).
Same read-out and setting: next, `CCc1oc(-c2ccc(OC)cc2)c(C(=O)OCCCCCO)c1C(C)OCCO` (configuration not stated): 3.76% (inactive); `CN(C)c1ccc(/C=N\Nc2ccc([N+](=O)[O-])cc2[N+](=O)[O-])cc1Cl`: -16.2% (inactive); `CC(C)OC(=O)c1ccc(COc2ccc3ccc(=O)oc3c2)o1`: -3.73% (inactive).
Take `CC1=C(C(=O)Nc2ccccc2)S(=O)(=O)CCO1`: the Potency is 0.794 µM (active).
For the molecule `CCCCOc1ccc(C(=O)NO)cc1`, the “activity change, negative = inhibition” value is -14.6% (inactive).
Consider `CC1(C(=O)O)CCCN(C(=O)/C=C/c2ccccc2)C1` (configuration not stated), for which the “activity change, negative = inhibition” value is -5.44% (inactive).
For `COc1ccc(C(NC(=O)C2CCN(CCCc3ccccc3)CC2)c2cccs2)cc1` (configuration not stated), the “activity change, negative = inhibition” value is -17.3% (inactive).
Regarding `CCCCCc1c(Cc2ccccc2)ncn1CCc1ccccc1OC`, the Potency is 1.41 µM (active).
Consider `CSc1ncc(Sc2ccccc2)c(C(=O)O)n1`, for which the “activity change, negative = inhibition” value was 2.49% (inactive).
With `O=c1[nH]c(NCCO)nnc1Cc1ccc(Cl)cc1`, the “activity change, negative = inhibition” value was 1.34% (inactive).
Turning to `CC(C)C[C@H](NC(=O)Nc1cccc(C(F)(F)F)c1)C(=O)O`, the “activity change, negative = inhibition” value was -0.745% (inactive).
`Cc1ccc(C(=O)O)cc1NC(=O)c1ccc(Cn2nc(C)c(Cl)c2C)o1`: the “activity change, negative = inhibition” value is -7.79% (inactive).
`Cc1ccc(C(=O)Nc2nc3ccc(Cl)cc3s2)o1`: the activity change, negative = inhibition is -7.19% [at 7.34 µM] (inactive).
Still for that read-out and setting: next, `COc1ccc(OCC(O)CNCCNc2nccc(C(F)(F)F)n2)cc1` (configuration not stated): -14.2% (inactive).
As to `COc1ccc(/C=C2\SC(=S)N(CCC(=O)N3CCOCC3)C2=O)cc1OC`, the “activity change, negative = inhibition” value was -26.8% (inactive).
On to `Cc1ccc(C)c(S(=O)(=O)n2nc(C)c(S(=O)(=O)N3CCC(C)CC3)c2C)c1`, for which the “activity change, negative = inhibition” value is 3.55% (inactive).
The same measure, in the same setting: under `O=S1(=O)CC(N2CCN(c3ccccn3)CC2)CN1Cc1ccc(F)cc1` (configuration not stated) stands -8.95% (inactive); under `COC(=O)NC1(C(F)(F)F)NC(=O)N(C2CCCCC2)C1=O` (configuration not stated), -9.65% (inactive); under `O=C1Nc2ccccc2NC(c2ccc3c(c2)OCO3)=C1N(Cc1ccc(F)cc1)C(=O)c1ccco1`, 8.77% (inactive).
In the case of `Cc1c(Cl)c([N+](=O)[O-])nn1Cc1ccc(C(=O)N/N=C\c2cc(Cl)ccc2O)o1`, the Potency is 5.62 µM (active).
For `CCCCCn1nnnc1C1c2ccccc2C(=O)N1Cc1ccco1` (configuration not stated), the “activity change, negative = inhibition” value was 0.846% (inactive).
For the molecule `COC1CC(OC2CC[C@@]3(C=O)C4CC[C@]5(C)C(C6=CC(=O)OC6)CC[C@@]5(O)C4CC[C@]3(O)C2)OC(C)C1O` (some centres not stated), the Potency is 0.282 µM (active).
For the molecule `Cc1oc2c(c1C(=O)N1CCOCC1)C(=O)c1ccccc1C2=O`, the Potency is 3.16 µM (active).
With `CCCCCn1nnnc1-c1nc2cc3ccccc3cc2[nH]c1=O`, the “activity change, negative = inhibition” value is 64.3% (inactive).
With `COc1cccc(-c2nc(Nc3ccncc3)c3ccccc3n2)c1`, the “activity change, negative = inhibition” value is 19.3% (inactive).
Turning to `Cc1ccc(-c2nc3c(Cl)cc(C(F)(F)F)cn3c2Cc2cccc(Cl)c2)cc1`, the “activity change, negative = inhibition” value was 6.36% (inactive).
Consider `CCc1nc2c(OCc3cccc(OC)c3)cccn2c1N(C)C(=O)C(C)C`, for which the “activity change, negative = inhibition” value is -15.6% (inactive).
Turning to `C[C@]12CC[C@H](O)C[C@H]1CC[C@@H]1C2CC[C@]2(C)[C@@H](C3=CC(=O)OC3)[C@@H](O)C[C@]12O` (some centres not stated), the Potency is 3.16 µM (active).
`O=C1NC(Nc2nc3ccccc3s2)(C(F)(F)F)C(=O)N1C1CCCCC1` (configuration not stated): the Potency is 10 µM (active).
`S=C(c1ccccc1)N1CCCC1`: the “activity change, negative = inhibition” value is -10.5% (inactive).
With `N#Cc1cccc(NC(=O)c2cc(C3CCCCN3C(=O)CCc3ccccc3)on2)c1` (configuration not stated), the “activity change, negative = inhibition” value is -6.64% (inactive).
Regarding `O=C(NC1(C(F)(F)F)NC(=O)N(C2CCCCC2)C1=O)c1ccco1` (configuration not stated), the “activity change, negative = inhibition” value is -16.3% (inactive).
In the case of `CCCCC[C@H](C)N1C[C@@H](COCc2ccccc2)Oc2cc(N3CC[C@@H](N(C)C)C3)ccc2S1(=O)=O`, the “activity change, negative = inhibition” value is -10.3% (inactive).
Same read-out and setting: under `CN(C)c1ccc(/C=C/c2sc3ccccc3[n+]2C)cc1` stands 66.9% (inactive).
